Measurements reported in PubChem BioAssay AID1006 (Sanford-Burnham Center for Chemical Genomics, 2008).
Among all 200,000 compounds or so, about 3,000 (1.5%) were called active. The list comes from a sample in which actives are over-represented; it also holds similar structures and randomly drawn compounds. Values without a mark were called inactive.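 Rule for the calls: active = inhibition above about 50% when tested at 10 µM (limit read from the data); inactive = the rest.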

The molecules below were run against Luciferin 4-monooxygenase (Photinus pyralis) (UniProt P08659) (assay: inhibition of purified FLuc reporter enzyme – biochemical, luminescence, ATPLite, artefact control for luciferase-based inhibitor screens, primary screen (AID 1006)). Details: ATPLite firefly luciferase biochemical luminescence, 10 min; at 10 µM; stronger effect = higher value.
Luciferin 4-monooxygenase (Photinus pyralis), sequence (P08659 whole entry, looked up): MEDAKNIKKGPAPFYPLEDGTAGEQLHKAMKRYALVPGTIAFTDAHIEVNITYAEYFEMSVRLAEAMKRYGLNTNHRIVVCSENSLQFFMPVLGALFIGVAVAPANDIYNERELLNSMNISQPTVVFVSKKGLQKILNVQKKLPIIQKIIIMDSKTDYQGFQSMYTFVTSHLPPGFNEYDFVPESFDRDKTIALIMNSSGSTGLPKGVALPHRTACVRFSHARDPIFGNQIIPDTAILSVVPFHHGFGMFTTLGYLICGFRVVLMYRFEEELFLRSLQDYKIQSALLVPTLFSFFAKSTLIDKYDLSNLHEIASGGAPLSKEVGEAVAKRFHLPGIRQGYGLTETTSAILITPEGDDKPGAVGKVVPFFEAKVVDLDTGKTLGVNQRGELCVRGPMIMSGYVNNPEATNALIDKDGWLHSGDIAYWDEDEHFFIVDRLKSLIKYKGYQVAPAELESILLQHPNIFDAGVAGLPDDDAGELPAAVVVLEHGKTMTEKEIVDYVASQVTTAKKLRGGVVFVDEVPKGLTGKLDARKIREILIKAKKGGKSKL
Molecule `CN1CCN(c2cc(N3CCNCC3)ccc2[N+](=O)[O-])CC1` has an inhibition of 5.2%.
With `COc1cccc(-c2nc3ccc(N4CCN(C)CC4)cc3[nH]2)c1` the inhibition was 95.8% (active).
Work on `Cc1ccnc(-n2c(C)cc(/C=C3\C(=O)NC(=S)N(C)C3=O)c2C)c1` yielded an inhibition of 5.2%.
`Cc1nn(Cc2ccccc2Cl)c(Cl)c1C(=O)OC(C(=O)NC(N)=O)C(C)C` (stereo not given) was tested, and the inhibition was -7%.
`Cc1nc2ccc(N3CCN(C)CC3)cc2nc1C` was tested, and the inhibition was 15.6%.
